Screens deposited in PubChem BioAssay by Broad Institute.
Rows were chosen to be rich in hits. Some 2.5% of all compounds tested hit in one or more screens of this group.
Ecoli rRNA inh = selective bacterial rRNA inhibition in E. coli; GFP signal change (wild-type ribosome), % (concentration not given with the values); E. coli WT GFP vs humanized-ribosome RFP mutants, fluorescence, 24 h; hits give low values; DMSO median 0, no signal -100; AID 720706; 350,000 compounds, 1.6% hits;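 active = significant combined selectivity score with lowered wild-type GFP, culture density cut under 30%, mutant RFP and density less affected; inactive = any of these conditions unmet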
NSD2 HMT inh = NSD2 (human) methyltransferase inhibition. AID 743445. 310,000 compounds, 0.54% hits. NSD2 peptide methylation, AlphaScreen, 120 min. inhibition, % at 12.5 µM; in the data active = inhibition above about 50%
MLL AF4-AF9 inh = inhibitors of human MLL-AF4/AF9 interaction; 350,000 compounds, 0.47% hits; inhibition, % at 10 µM; P42568; AlphaScreen, biotin-AF4 peptide binding to FLAG-AF9;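 active = every replicate reaching a set inhibition limit, whatever the replicate mean, cut at about 25% in these data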;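 note: 0% = plate neutral control median and 100% = total signal loss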
RAD52 anneal inh = inhibitors of human RAD52 DNA annealing | P43351 | recombinant RAD52 DNA annealing, FRET fluorescence | inhibition, % at 18.7 µM | 360,000 compounds, 0.46% hits;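 active = every replicate showing at least 50% inhibition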
Target sequence (P43351 whole entry, looked up): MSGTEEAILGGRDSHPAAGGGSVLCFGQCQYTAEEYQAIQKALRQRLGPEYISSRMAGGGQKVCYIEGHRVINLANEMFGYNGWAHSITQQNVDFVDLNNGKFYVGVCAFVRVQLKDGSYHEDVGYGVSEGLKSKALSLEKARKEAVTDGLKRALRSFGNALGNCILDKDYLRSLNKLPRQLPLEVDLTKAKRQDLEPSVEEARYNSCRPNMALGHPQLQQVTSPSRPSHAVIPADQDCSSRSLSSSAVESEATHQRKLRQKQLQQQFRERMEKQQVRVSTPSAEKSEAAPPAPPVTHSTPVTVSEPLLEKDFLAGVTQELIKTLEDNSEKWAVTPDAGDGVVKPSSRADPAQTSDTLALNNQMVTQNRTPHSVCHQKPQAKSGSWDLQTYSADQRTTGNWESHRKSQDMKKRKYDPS
Casp6 inh = blocks human caspase-6 cleavage activity. inhibition, % at 12.5 µM. purified caspase-6, Z-VEID-R110 cleavage fluorescence. P55212. 350,000 compounds, 0.53% hits;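 active = mean inhibition across replicates at least about 35%, with every replicate also reaching that limit, limit read from the data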;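 note: 0% = median of neutral control wells and 100% = no fluorescence left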
Alpha artifact = interferes with AlphaScreen signal, flagging NSD2 false positives | 1,500 compounds, 9.4% hits | AC35, µM (titrated, usually from 10 µM), without a hit: at the highest dose activity change, negative = signal loss | AlphaScreen artifact counterscreen, preloaded methylated H4 peptide | shares compounds with NSD2 HMT inh; call rule not given here
* = called active by the depositor.

Screening O=C(c1ccc(S(=O)(=O)N2CCOCC2)cc1)N(c1cccc(Cl)c1)C1C=CS(=O)(=O)C1 (centres undefined) returned Ecoli rRNA inh 9, NSD2 HMT inh 83*, MLL AF4-AF9 inh -1, RAD52 anneal inh -7, Casp6 inh -2 and Alpha artifact -6%.
`Cc1ccc(-c2cc(C(=O)N/N=C/c3ccco3)[nH]n2)cc1` gave NSD2 HMT inh -5.
Screening COCc1[nH][nH]c(=O)c1C=NCC(=O)OC returned Ecoli rRNA inh 9, NSD2 HMT inh 51*, MLL AF4-AF9 inh -2, RAD52 anneal inh -10, Casp6 inh -5 and Alpha artifact -6%.
COc1ccc(C2CC(=O)Oc3c(C(CCN4CCN(c5ccccc5)CC4)c4ccc(N(C)C)cc4)c(OC)cc(OC)c32)cc1 (centres undefined) was read as Ecoli rRNA inh 10, MLL AF4-AF9 inh 14, RAD52 anneal inh -16 and Casp6 inh 1.
For O=C(O)C[C@@H]1C[C@H]2c3cc(NC(=O)C4CCC4)ccc3O[C@H]2[C@H](CO)O1 the results were Ecoli rRNA inh -1, MLL AF4-AF9 inh -2, RAD52 anneal inh 4 and Casp6 inh 0.
For N=C1/C(=C/c2coc3ccccc3c2=O)C(=O)N=C2SC(c3ccco3)=NN12 the results were NSD2 HMT inh 84* and Alpha artifact -3%.
Screening C[C@@H]1CN([C@@H](C)CO)C(=O)c2cccc(N(C)C)c2O[C@H]1CN(C)Cc1ccc(C(=O)O)cc1 returned Ecoli rRNA inh 1, MLL AF4-AF9 inh -2, RAD52 anneal inh -1 and Casp6 inh 0.
`COc1ccc2nc(Nc3nc(C)c(C(C)=O)s3)sc2c1` gave NSD2 HMT inh -8.
C/C(=N\NC(=O)c1nnn(-c2nonc2N)c1C)c1ccc(-c2ccccc2)cc1 was read as Ecoli rRNA inh 3, NSD2 HMT inh 99*, MLL AF4-AF9 inh -3, RAD52 anneal inh -5, Casp6 inh -8 and Alpha artifact -1%.
COc1ccc(-c2n[nH]c(=S)n2C2CCCCC2)cc1 was read as NSD2 HMT inh 2.
`C[C@H]1CN([C@@H](C)CO)C(=O)c2cc(NS(=O)(=O)c3ccc(F)cc3)ccc2O[C@@H]1CN(C)S(C)(=O)=O` gave Ecoli rRNA inh 0.
`COc1ccc(Cn2nnnc2CN2CCC(O)(c3ccc(F)cc3)CC2)cc1` gave Ecoli rRNA inh -17, NSD2 HMT inh -2, MLL AF4-AF9 inh -3, RAD52 anneal inh -9 and Casp6 inh -1.
Screening O=C1C=CC(=O)c2c(O)c(N3CCN(CCO)CC3)c(Cl)c(O)c21 returned Ecoli rRNA inh -24, NSD2 HMT inh 103*, MLL AF4-AF9 inh 14, RAD52 anneal inh 29, Casp6 inh 93* and Alpha artifact -5%.
`CCCCn1c(N)c(N(CCC(C)C)C(=O)COC(=O)c2ccc([N+](=O)[O-])s2)c(=O)[nH]c1=O` gave Ecoli rRNA inh 7, NSD2 HMT inh 53*, MLL AF4-AF9 inh 1, RAD52 anneal inh -8, Casp6 inh 95* and Alpha artifact -5%.
Screening O=C(CSc1nc2nn(-c3ccccc3)c(=O)c-2c2n1CCCCC2)c1ccc(O)c(O)c1 returned NSD2 HMT inh 94* and Alpha artifact 7.9µM*.
O=C(Cc1ccccn1)N1CC(=O)N2[C@H](C1)[C@H](c1ccc(C#CC3CCCC3)cc1)[C@@H]2CO was read as Ecoli rRNA inh 2, MLL AF4-AF9 inh 3, RAD52 anneal inh -18 and Casp6 inh 2.
`NC1(C(=O)O)CSSC1` gave Ecoli rRNA inh 1, NSD2 HMT inh 76*, MLL AF4-AF9 inh 48*, RAD52 anneal inh -8, Casp6 inh 4 and Alpha artifact -2%.
`Cc1ccc(C)c(NC(=S)Nc2cccc3cnccc23)c1` gave Ecoli rRNA inh 7, NSD2 HMT inh 98*, MLL AF4-AF9 inh 0, RAD52 anneal inh -10, Casp6 inh 20 and Alpha artifact -6%.
For O=C(C[C@H]1C[C@@H]2c3cc(NC(=O)c4ccc5c(c4)OCO5)ccc3O[C@@H]2[C@@H](CO)O1)NCc1ccc(Cl)cc1 the results were Ecoli rRNA inh -12, MLL AF4-AF9 inh 2, RAD52 anneal inh -17 and Casp6 inh -1.
`C/C(CC(=O)NCCCN1CCOCC1)=N\NC(=O)COc1ccc(Cl)cc1` gave NSD2 HMT inh 65* and Alpha artifact -7%.
`OC(COc1ccc2ccccc2c1Cl)CN1CCOCC1` (centres undefined) gave NSD2 HMT inh 86* and Alpha artifact -3%.
CCc1ccc(NC(=O)c2cc(-c3ccc4c(c3)OCO4)on2)cc1 was read as Ecoli rRNA inh 3, NSD2 HMT inh 87*, MLL AF4-AF9 inh -2, RAD52 anneal inh -8, Casp6 inh -2 and Alpha artifact 1%.
Screening Cc1ccc(S(=O)(=O)N2[C@@H](c3cccc(Cl)c3)C(C(=O)O)=CC[C@H]2c2cccc(Cl)c2)cc1 returned Ecoli rRNA inh -39, MLL AF4-AF9 inh -73, RAD52 anneal inh -10 and Casp6 inh 4.
Screening Cc1noc(C)c1NC(=O)Nc1ccc2c(c1)C(=O)N([C@H](C)CO)C[C@@H](C)[C@H](CN(C)Cc1ccncc1)OCCCC[C@H](C)O2 returned Ecoli rRNA inh 2, MLL AF4-AF9 inh -1, RAD52 anneal inh 2 and Casp6 inh -1.
`CCN(C(=O)Nc1cccc(Cl)c1)c1ccccc1` gave Ecoli rRNA inh 0, NSD2 HMT inh -3, MLL AF4-AF9 inh -7, RAD52 anneal inh -6 and Casp6 inh 0.
`Cc1noc(C)c1S(=O)(=O)N(C)C[C@H]1Oc2ccc(NC(=O)c3ccncc3)cc2C(=O)N([C@H](C)CO)C[C@@H]1C` gave Ecoli rRNA inh 7.
CCN1CCc2nc3ccccc3c(C(=O)Nc3ccc(NC(C)=O)cc3)c2C1 was read as Ecoli rRNA inh 4, NSD2 HMT inh 59*, MLL AF4-AF9 inh -16, RAD52 anneal inh -13, Casp6 inh -4 and Alpha artifact 0%.
`COc1ccccc1C1OCC(C)([N+](=O)[O-])CO1` (centres undefined) gave Ecoli rRNA inh 7, NSD2 HMT inh 0, MLL AF4-AF9 inh -8, RAD52 anneal inh -6 and Casp6 inh 1.
For O=C(C[C@@H]1CC[C@@H](NC(=O)c2ccncc2)[C@H](CO)O1)NCc1ccncn1 the results were Ecoli rRNA inh 3, MLL AF4-AF9 inh -3, RAD52 anneal inh 2 and Casp6 inh -3.
For C[C@H]1CCCCO[C@H](CN(C)CC2CCCCC2)[C@@H](C)CN([C@@H](C)CO)C(=O)c2cc(NC(=O)c3ccccc3)ccc2O1 the results were Ecoli rRNA inh -5, MLL AF4-AF9 inh 0, RAD52 anneal inh -178 and Casp6 inh 3.
For COc1ccc(CN(C)C[C@H]2OCCCC[C@@H](C)Oc3ccc(NS(=O)(=O)c4c(C)noc4C)cc3C(=O)N([C@@H](C)CO)C[C@H]2C)cc1 the results were Ecoli rRNA inh 0, MLL AF4-AF9 inh 4, RAD52 anneal inh 28 and Casp6 inh -1.
`COc1cccc(S(=O)(=O)N2CCCCN3[C@H](CO)[C@@H](c4ccc(C#CC5CC5)cc4)[C@@H]3C2)c1` gave Ecoli rRNA inh 1, MLL AF4-AF9 inh -6, RAD52 anneal inh -24 and Casp6 inh -1.
